The list is not random: actives were taken first. Their share in the collection is about 12%.
SARS PLP yeast – qHTS of Yeast-based Assay for SARS-CoV PLP; S. cerevisiae expressing SARS-CoV PLpro, growth rescue; actives 0.19% (n = 330,000); AID 485353, 2010; Potency, µM (titrated, usually from 32.9 µM), inactives show at the top dose activity, positive = growth rescue, actives largely listed as activators; also: potency is read from the fitted curve at half-maximal effect; 0% is about no effect; nearly all actives have a fitted effect of over 55% in size
Cycloheximide cs – Cycloheximide Counterscreen for Small Molecule Inhibitors of Shiga Toxin. max response, %. actives 12% (n = 300,000). cell reporter, cycloheximide protein synthesis inhibition counterscreen; in the data active = max response mostly above about 13%, no sharp cut-off; inactive = mostly below about 14%; also: read at 38.3 µM for the half of the compounds with a filed dose; 0% is about no effect
Shiga toxin inh – A qHTS for Small Molecule Inhibitors of Shiga Toxin; Vero cells, Shiga toxin protein synthesis inhibition reporter; inhibition, % at 38.7 µM; actives 9.2% (n = 290,000); AID 2315, 2010; in the data active = inhibition mostly above about 28%, no sharp cut-off; inactive = mostly below about 43%; also: 0% is about no effect
NS1 inh – qHTS Assay for Inhibitors of Influenza NS1 Protein Function | Potency, µM (doses to about 46.1 µM), for inactives: top-dose activity, positive = more growth | actives 0.4% (n = 270,000) | AID 2326, 2010; also: potency is read from the fitted curve at half-maximal effect; actives are rising curves; nearly all actives have a fitted effect of over 50% in size
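Compounds were scored for reversing the slow growth caused by influenza A NS1 in S. cerevisiae, measured by optical density at 600 nm. Assay medium contained 2% galactose at pH 6.0; NS1-free yeast of the same strain were the positive control.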
The depositor's hits bear a star; i = inactive; ? = inconclusive; . = no result given; + = active, no number; [ ] = dose if it differs, or a comment. Unless noted, calls follow the shape of the full dose curve.

SMILES | SARS PLP yeast | Cycloheximide cs | Shiga toxin inh | NS1 inh
O=S(=O)(c1cccc(C(F)(F)F)c1)N1c2ccccc2-n2cccc2[C@H]1c1cccnc1 | . | . | . | -2.6%
CC(=O)[C@]1(O)Cc2c(O)c3c(c(O)c2[C@@H](O[C@H]2C[C@H](N)[C@H](O)[C@H](C)O2)C1)C(=O)c1c(O)cccc1C3=O | . | -4.4 | -2.2 | .
CC(=O)Nc1ccc(S(=O)(=O)NCC(=O)OCC(=O)N2CCN(c3ccccc3)CC2)cc1 | 14.1% | -4.7 | -1.6 | -0.1%
O=C(Nc1ccccc1F)c1cc(Cl)sc1Cl | -2.2% | 31.2* | 71.8* | -3.8%
COc1ccc(CCNC(=O)c2ccc3ccccc3n2)cc1 | -8.1% | 52.3* | 69.3* | -31.6%
O=C(CC1SC(N2CCCCC2)=NC1=O)Nc1ccc(C(=O)NCCc2ccc(F)cc2)cc1 (stereo unspecified) | 5.3% | . | . | .
O=C(NCCSCc1ccco1)Nc1ccccc1 | -7.8% | 48.4* | 56.7 | -17.0%
CCc1ccc(NC(=O)c2cc(C)on2)cc1 | -3.8% | 28.1* | 51.3* | -8.5%
O=C(CN(C(=O)CNS(=O)(=O)c1ccc(F)cc1)c1ccc(F)cc1)NCc1ccco1 | 1.3% | -2.7 | -3.5 | 4.7%
O=C(/C=C/c1ccco1)NCc1ccc(F)cc1 | -0.9% | 18.6* | 19.7 | .
O=C(Cc1ccc(S(=O)(=O)N2CCCC2)s1)Nc1nc2c(s1)CCCC2 | -5.8% | 28.2* | 46.0* | -8.9%
CCOC(=O)C1(Cc2cccc(Cl)c2)CCCN(CCO)C1 (stereo unspecified) | -0.8% | -1.5 | -4.9 | 4.5%
CC(=O)Nc1ccc(N=Nc2ccc(O)cc2)cc1 | -27.2% | 34.8* | + | -4.9%
Clc1ccc(Cc2ccc(Cl)nn2)c(Cl)c1 | -6.7% | -4.3 | -9.0 | -12.3%
COc1ccc(NC(=O)COC(=O)CNS(=O)(=O)c2ccc(C)cc2)c(OC)c1 | 13.1% | 1.7 | -8.9 | -19.1%
O=C(Nc1ccc([N+](=O)[O-])cc1)C1COc2ccccc2O1 (stereo unspecified) | 1.4% | -3.6 | . | -7.3%
C=CCNc1oc(-c2cccs2)nc1S(=O)(=O)c1ccccc1 | 7.6% | 9.0 | -9.5 | -2.0%
O=C(NC(=S)Nc1ccc2cn[nH]c2c1)c1ccccc1 | -1.9% | 40.9* | 78.7* | .
CN(C)c1ccc(C2Nc3ccccc3C(=O)N2NS(C)(=O)=O)cc1 (stereo unspecified) | -1.0% | 15.4* | 19.7 | -3.4%
COCC(=O)Nc1ccc(C(=O)Nc2ccccc2Cl)cc1 | -2.2% | 32.5* | 92.1* | -2.3%
COc1ccc(-c2cc(C(=O)Nc3cc(Cl)ccc3OC)no2)cc1 | 1.3% | -2.8 | -11.1 | 3.6%
N#Cc1ccc(OC(=O)Cc2ccsc2)cc1 | 4.2% | -1.4 | -2.4 | 10.6%
CN(C(=O)CN(C)S(=O)(=O)c1ccc(F)cc1)c1c(N)n(Cc2ccccc2)c(=O)[nH]c1=O | 25.8% | . | . | .
CC(=O)[C@H]1[C@H]([C@H](O)[C@H](O)CO)O[C@](O)(C(=O)O)C[C@@H]1O | 6.2% | . | . | .
Cc1cc(C)n(CC(O)COc2ccc3ccccc3c2)n1 (stereo unspecified) | 0.1% | 26.0* | 46.4* | -0.2%
SMILES | SARS PLP yeast | Cycloheximide cs | Shiga toxin inh | NS1 inh
CCOc1ccc2nc(NC(=O)Cn3[nH]c(=O)c4ccccc4c3=O)sc2c1 | -0.9% | 40.6* | 53.5* | 0.1%
C/C(=C\C(=O)c1ccc(Br)cc1)Nc1ccc(Cl)cc1 | 1.2% | 19.6 | 36.2* | 10.7%
CCOC(=O)Cn1cnc2c(cnn2-c2ccccc2)c1=O | 3.7% | 20.7* | 41.5 | 1.9%
COc1ccc(N(CC(=O)NCc2ccccc2)S(C)(=O)=O)cc1 | 2.0% | 31.3* | 51.6* | 6.3%
CC(C)=CCN1CCN(Cc2coc3ccc(C)cc3c2=O)CC1CCO (stereo unspecified) | -0.2% | -1.3 | -11.2 | 7.7%
O=C(NCc1ccc(N2CCCC2=O)cc1)c1cc(COc2c(F)cccc2F)on1 | -0.7% | 22.4 | 12.6 | 13.1%
C/C(=N\NC(=O)CSc1nc2ccccc2o1)c1cccc(O)c1 | 1.9% | 2.2 | 17.6 | 1.5%
c1ccc(Nc2ccnc(Nc3ccccc3)n2)cc1 | -1.9% | 52.9* | 99.9* | -58.1%
CC(NC(=O)c1ccco1)C(=O)Nc1nccs1 (stereo unspecified) | -0.8% | . | . | .
CCSc1nnc(NC(=O)c2cccnc2Cl)s1 | -12.4% | 27.7* | 54.2* | -21.6%
COc1cccc(C(=O)Nc2ccc(F)c(F)c2F)c1 | 3.9% | 34.8* | 136.2* | -10.2%

Assay outcomes from PubChem BioAssay.
